The record followed here is PubChem BioAssay (NCATS).

Values joined by “and” are separate entries in the source; they are usually repeats but may differ in a detail not shown here. Equal entries are not always repeated. Results filed as inconclusive are left out. Values without a mark were called inactive. Active and inactive are the calls of the source. Calls follow the shape of the dose curve; as a rule, active = well fitted inhibition curve with a large enough effect; inconclusive = small, poorly fitted or top-dose-only effect; inactive = no such curve, though single readings can be large or run the other way.
% is scaled to controls: 0 for no effect and ±100 for the full control effect; potency is read from the fitted curve at half-maximal effect.

The nature of the assay: Primary qHTS for inhibitors of nuclear receptor binding SET domain protein 2 (NSD2) in an RCH-ACV wild type WT cells (2C) (AID 1645877). Also: nearly all actives have a fitted effect of over 70% in size. Particulars: RCH-ACV (leukaemia line) NSD2 WT (2C) viability, CellTiter-Glo, 72 h; series mostly up to 44.9 µM; activity change, negative = cell killing: at the top concentration. (In general: Quantitative high-throughput screening tests each substance at several concentrations.)
`Cc1cn[nH]c1`: the Potency entry was “inactive”.
Turning to `O=NN(CCCl)C(=O)NCCCl`, the “activity change, negative = cell killing” value was -3.95%.
`Nc1ncnc2nc(-c3ccc(N4CCOCC4)nc3)cc(-c3cccc(Br)c3)c12`: the Potency was 20.9 µM (active).
For the compound `CC(C)(N)C(=O)N[C@H](COCc1ccccc1)C(=O)N1CCC2(CC1)CN(S(C)(=O)=O)c1ccccc12`, the Potency was 14.5 µM (active) and 14.8 µM (active).
`CC(C)C[C@H](NC(=O)[C@@H](O)[C@H](N)Cc1ccccc1)C(=O)O`: the compound was classed as inactive.
For `CN1CCN(CCCN2c3ccccc3Sc3ccc(C(F)(F)F)cc32)CC1`, the Potency was 23.7 µM (active) and 16.6 µM (active).
In the case of `NS(=O)(=O)c1cc2c(cc1Cl)NC=NS2(=O)=O`, the Potency entry was “inactive”.
`CNC(=O)c1ccccc1Sc1ccc2c(/C=C/c3ccccn3)n[nH]c2c1`: the Potency is 531 nM (active) and 1.03 µM (active) and 833 nM (active).
For `O=C(O)CCc1ccc(NCc2cccc(Oc3ccccc3)c2)cc1`, the result was inactive.
Turning to `O=C(NOC[C@H](O)CO)c1ccc(F)c(F)c1Nc1ccc(I)cc1F`, the “activity change, negative = cell killing” value is -29.6%.
Consider `NCCCC(N)(C(=O)O)C(F)F` (centres undefined), for which the Potency entry was “inactive”.
As for `O=c1n(CCCN2CCN(c3cccc(Cl)c3)CC2)nc2ccccn12`, the “activity change, negative = cell killing” value is -16.4%.
With `Cc1cccc(-c2[nH]c(C(C)(C)C)nc2-c2ccc3nccnc3c2)n1`, the Potency was 11.8 µM (active) and 6.51 µM (active).
As for `Cc1cc2c(C(C)C)c(O)c(O)c(C=O)c2c(O)c1-c1c(C)cc2c(C(C)C)c(O)c(O)c(C=O)c2c1O`, the Potency is 9.34 µM (active).
